Laboratory results taken from ChEMBL document CHEMBL4513216, “Probing the Open Global Health Chemical Diversity Library for Multistage-Active Starting Points for Next-Generation Antimalarials” (ACS Infect Dis, 2020).
The campaign covered roughly 69,000 compounds. About 8,600 (12%) showed an effect of 50% or more. The entries come from a sample that favours strong results as a whole.

These molecules were tested on Plasmodium berghei (assay: Screen against P. berghei liver stage (PbLuc), transformed with Luciferase, at 10uM). Details: tested at 10 uM.
Format: functional, HepG2

Compound | INHIBITION
CCc1n[nH]c(C(=O)N2CCC3(CCCN(CCOC)C3=O)C2)c1C (configuration not stated) | 41.2%
COCC(=O)N1CCC(c2cc(C(F)(F)F)c3c(C)noc3n2)CC1 | 9.93%
O=C(Cc1n[nH]c2ccccc12)N1CCC(Nc2cccnn2)CC1 | 49.3%
O=C(Cc1ccc(F)cc1)N1CCCCC1c1ccn2ccnc2n1 (configuration not stated) | 7.39%
COCc1cc(NCCc2ccc(S(N)(=O)=O)cc2)n2nccc2n1 | 26.6%
Cc1oc(-c2ccccc2)nc1CN1CCC(c2ccnn2C)CC1 | 69.7%
Nc1c(C(=O)C2CCCN(C(=O)C3CC3)C2)cnn1-c1ccc(F)cc1 (configuration not stated) | 38.9%
CN(C)C(=O)CC1CC2(CCN(Cc3ccoc3)CC2)c2ccccc21 (configuration not stated) | -6.23%
Cc1ccc(CN2C[C@@H]3COC[C@H](NS(C)(=O)=O)[C@@H]3C2)s1 | -1.36%
CC[C@H](C)[C@H](N)C(=O)Nc1nc(-c2cnc(N(C)CCO)nc2)cs1 | -37.5%
Cn1nc2c(cc1=O)CN(Cc1nc(-c3ccccn3)no1)CC2 | -19.7%
Cn1cccc(NC(=O)NCCc2cccc(O)c2)c1=O | 57.3%
Cc1cc(C)c2c(N3CCN(CCN4CCOCC4)CC3)ncnc2n1 | 40.3%
Cc1nc(-c2ccncc2)ncc1C(C)NC(=O)CN1CCCCC1 (configuration not stated) | 35.8%
COc1ccccc1OCCNCCn1cccn1 | 19.4%
COc1cccc(CN2CCN(Cc3ccc4nonc4c3)CC2=O)c1 | 24.9%
O=C(CC1CC1)N1CCC2(CC1)CN(c1ncc(F)cn1)CCO2 | 35.7%
CCOC(=O)[C@H]1[C@@H](O)C(=O)N(C)C12CCN(C(=O)c1ccccc1)CC2 | 58.5%
COCCN1CC[C@@H]2O[C@H](COCc3csc(C)n3)CC[C@@H]21 | 3.11%

Compound | INHIBITION
c1coc(CN2CCO[C@H]3[C@H](OCC4CC4)CC[C@@H]32)c1 | -2.27%
O=C(O)c1nnn(-c2ccccc2)c1-c1ccncc1 | 54%
NC(=O)c1cc(NC(=O)N2CCCCCC2)ccc1F | -7.9%
CCCN1CCN(c2nc(N)nc3c2nc(C)n3C)CC1 | 13.1%
CC(C)c1n[nH]c(C(=O)Nc2ccncc2)c1Br | 77.6%
CCc1nn(C)c(Cl)c1CN(CC)Cc1cnn(CC)c1 | -21.9%
Cc1cnc(C)c(N2CCCC(C/C=C/c3ccccc3)(C(=O)O)C2)n1 (configuration not stated) | 27.9%
COc1ncccc1NC(=O)N1CCOCC1C (configuration not stated) | 45.4%
COC(=O)c1cc(C(=O)N2CCC(OC)CC2)n(-c2ccccc2)n1 | -12.33%
CCN(Cc1ccncc1)c1cc(C2CCNCC2)nc(C)n1 | 14.6%
COc1cccc(Nc2nc(-c3ccncc3)nc3c2CNCC3)c1 | 51.7%
NC(=O)c1cc(NC(=O)N2CCOCC2)ccc1F | 33.5%
NCCSc1nccc(-c2cnc(C3CC3)nc2-c2ccco2)n1 | 75.3%
O=C(c1ccon1)N1CCCCC1c1nc2cc(F)ccc2[nH]1 (configuration not stated) | 62.9%
CCC(=O)CNC(=O)CCn1nc2ccccn2c1=O | 69.8%
CCCS(=O)(=O)N1Cc2nccn2CC(CN(C)C)C1 (configuration not stated) | -57.5%
CNC(=O)C(CCSC)NC(=O)c1ccc2ccccc2n1 (configuration not stated) | 19.1%
CCN(CC)C(=O)N1CCOCC1c1c(C)nn(C)c1C (configuration not stated) | 10.7%
